Usually inhibition stands for the drop in the measured response relative to a control, in per cent.

The values that follow come from PubChem BioAssay AID2315 (National Center for Advancing Translational Sciences (NCATS), 2010).

Out of some 290,000 compounds screened, about 27,000 (9.3%) were called active. The sample holds actives, similar compounds and a random draw of the others, so the mix is not that of the screen. No stated cut-off is given here; in the data, active means inhibition mostly above about 28% (no sharp cut-off); inactive means mostly below about 43%.

The nature of this assay: A qHTS for Small Molecule Inhibitors of Shiga Toxin. Further: 0% is about no effect. To be noted: Vero cells, Shiga toxin protein synthesis inhibition reporter; at 38.7 µM, stronger effect = higher value. Background: Quantitative high-throughput screening tests each substance at several concentrations.
Take `COCCN(C(=O)CCC(=O)Nc1nccs1)C(C(=O)NCCC(C)C)c1ccc(F)cc1` (configuration not stated): the inhibition was -13.9% (inactive).

`CN(C)CCNc1ccc(-c2n[nH]c(=O)c3ccccc23)cc1[N+](=O)[O-]`: the inhibition was -10.6% (inactive).

As for `O=C(c1cccc(N2CCCC2=O)c1)N1CCOCC1`, the inhibition is 20.2% (inactive).

`CC(=O)c1cc(CN2CCC(C(=O)Nc3cccc(-c4cscn4)c3)CC2)cs1`: the inhibition was 12.4% (inactive).

`Cc1c(C)c2ccc(OCC(=O)N3CCN(c4cccc(Cl)c4)CC3)cc2oc1=O`: the inhibition was -20.7% (inactive).

`Cc1ccc(S(=O)(=O)c2ccc(Oc3ccccc3)cc2)cc1`: the inhibition was -11.7% (inactive).

As for `O=S(=O)(NCCc1ccc(Cl)cc1)c1cccs1`, the inhibition is 10.5% (inactive).

`Cc1ccnc(NC(=O)c2ccc(NC(=O)c3ccco3)cc2)c1`: the inhibition is 64.6% (active).

On to `COc1ccc(-c2nc(CS(=O)(=O)CC(=O)NCc3cccc(Br)c3)c(C)o2)cc1`, for which the inhibition is 4.36% (inactive).

Regarding `CN(C)c1nc(-c2cccnc2)nc(-c2ccc(Cl)cc2)c1C#N`, the inhibition is -6.6% (inactive).

Consider `N#Cc1cccc(NC(=O)CCC2CCCC2)c1`, for which the inhibition is 33.8% (active).

Turning to `COc1cccc(C(=O)Nc2ccc(N3CCN(C(=O)c4ccco4)CC3)cc2)c1`, the inhibition is 2.21% (inactive).

For the molecule `CC(=O)Nc1cccc(Nc2nc(-c3cccs3)nc3ccccc23)c1`, the inhibition is 27.4% (inactive).

For `CN(CC(=O)Nc1ccc(Cl)cc1)C(=O)CNC(=O)c1ccc2ccccc2c1`, the inhibition is 121% (active).

Take `CCCN1CCN(C(=O)CCCNC(=O)c2ccc(Cl)cc2)CC1`: the inhibition is -8.41% (inactive).

As to `CCCCCCOC(=O)NCC(O)c1ccccc1` (configuration not stated), the inhibition is 85.6% (active).

Turning to `C[C@H]1CCC[C@@]2(C)CCCC[C@]12O`, the inhibition was 12.1% (inactive).

`FC(F)(F)c1ccnc(Oc2ccc(C3=NCCS3)cc2)c1`: the inhibition is 64.7% (active).

For the molecule `O=C(c1ccc(F)cc1)N1CCCC(C(=O)N2CCCCC2)C1` (configuration not stated), the inhibition was 4.46% (inactive).

For `CN(C)c1nc(NN)nc(Nc2ccc(F)cc2)n1`, the inhibition is -6.82% (inactive).

Turning to `O=c1oc2ccccc2cc1-c1csc(Nc2ccc(O)cc2)n1`, the inhibition is 111% (active).

For the molecule `CCN(CC)c1ccc(/C=N/NC(=O)CNC(=O)c2cccnc2)cc1`, the inhibition was -12.8% (inactive).

Turning to `CN(C(=O)CC1C(=O)NCCN1Cc1ccc2ccccc2c1)C1CCOCC1` (configuration not stated), the inhibition is -0.828% (inactive).

Turning to `Brc1ccc(-c2noc(-c3ccccc3)n2)o1`, the inhibition is 139% (active).

`COc1ccccc1-c1nc(C#N)c(N2CCC(C(N)=O)CC2)o1`: the inhibition was -15% (inactive).

On to `Cc1ccc(NC(=S)NCCN2CCOCC2)cc1`, for which the inhibition was -3.76% (inactive).

Turning to `CN(CC1CCCN(CCc2cccc(C(F)(F)F)c2)C1)C(=O)c1ccc2nc[nH]c2c1` (configuration not stated), the inhibition was -2.32% (inactive).

As for `O=C(NCC(=O)N1CCC2(CC1)NCCc1[nH]cnc12)c1ccc(Br)cc1`, the inhibition is -10% (inactive).

For the molecule `O=C(CCC(=O)Nc1ccccc1)N/N=C/c1ccccc1F`, the inhibition was 144% (active).

Consider `COc1ccc(CCNC(=O)c2nnc(CS(=O)(=O)c3ccccc3)o2)cc1OC`, for which the inhibition is 5.82% (inactive).

Turning to `Cc1ccc(C2CC2C(=O)NN)cc1` (configuration not stated), the inhibition is -15.4% (inactive).

Turning to `COc1ccc(/C=N/Nc2ncnc3sc4c(c23)CCCC4)cc1O`, the inhibition was 79.2% (active).

`Cc1ccccc1OCC(=O)NCC(=O)OCC(=O)c1ccc2ccccc2c1`: the inhibition is 12.1% (inactive).

Regarding `Cc1c(NC(=O)Nc2ccccc2)cccc1[N+](=O)[O-]`, the inhibition was -38.1% (inactive).

As for `COc1ccc(-c2noc(CCCC(=O)NC3CCCC3)n2)cc1OC`, the inhibition was -6.44% (inactive).

For `O=C(c1cc2c(s1)CCC2)N1CCN(c2ccccc2)CC1`, the inhibition is 44.1% (inactive).

On to `COc1cccc(NS(=O)(=O)c2ccc(-c3coc(C)n3)cc2)c1`, for which the inhibition was -7.18% (inactive).

For `O=C(CCC(=O)N/N=C/c1ccc(Br)o1)N/N=C/c1ccc(Br)o1`, the inhibition was 5.62% (inactive).

With `COc1cc(C(C)=O)ccc1OC(=O)CN1C(=O)c2ccccc2C1=O`, the inhibition is -4.18% (inactive).

For the molecule `COc1ccccc1C1=Nc2cccc3cccc(c23)N1`, the inhibition was -3.03% (inactive).

As for `CCCNC(=O)c1ccc(Cl)c(Cl)c1`, the inhibition is -6.36% (inactive).

`COc1ccc([N+](=O)[O-])cc1C1NN=C(c2cccc3ccccc23)S1` (configuration not stated): the inhibition was -12.5% (inactive).

Take `CC(Nc1nc(C(F)(F)F)nc2ccccc12)c1cccs1` (configuration not stated): the inhibition was 29.3% (inactive).

`Cc1ccc(OCc2n[nH]c(=S)n2-c2ccc(C)cc2)cc1`: the inhibition was -9.95% (inactive).

Take `COc1ccc(Cl)cc1C(=O)NNC(=S)NC1CCCC1`: the inhibition was -7.04% (inactive).

Consider `COCCN1CCn2c(nc3cc(NS(C)(=O)=O)ccc32)C1`, for which the inhibition is -2.98% (inactive).

For the molecule `O=C(CCCOc1ccc(Cl)cc1Cl)NNC(=O)C1CCC1`, the inhibition was 27.9% (inactive).

In the case of `Cc1nc2ccccc2cc1C(=O)N/N=C/c1ccc([N+](=O)[O-])cc1`, the inhibition is -4.74% (inactive).

For `CC(=O)C1C(c2ccc(Cl)cc2)NC(=O)NC1(O)C(F)(F)F` (configuration not stated), the inhibition was -1.27% (inactive).

Turning to `COC(=O)c1ccc(/C=N/NC(=O)C(=O)N2CCCCCC2)cc1`, the inhibition is -5.76% (inactive).

Consider `c1ccc(-c2nnc(SCc3nc4ccccc4[nH]3)o2)cc1`, for which the inhibition was 36.1% (inactive).

Consider `COc1ccc(C(=O)NC(=S)NNC(=O)CCc2ccccc2)cc1`, for which the inhibition is 18.3% (inactive).

On to `O=C(Nc1ccccc1Cl)Nc1cccc2cccnc12`, for which the inhibition was 40.9% (active).

Take `Cc1cc(=O)oc2c(C)c(OCC(=O)NCCN3CCOCC3)ccc12`: the inhibition was -1.86% (inactive).

For the molecule `O=c1[nH]n(-c2ccc([N+](=O)[O-])cc2)c(=O)c2ccccc12`, the inhibition was -17% (inactive).

On to `CN(Cc1c(F)cccc1Cl)S(=O)(=O)c1cccs1`, for which the inhibition was 20.7% (inactive).

On to `O=Cc1ccc(Oc2cccc(C(F)(F)F)c2)nc1`, for which the inhibition is 12.2% (inactive).

Consider `O=C(COc1ccc(Cl)cc1Cl)NCCCNC(=O)c1cnccn1`, for which the inhibition is -3.62% (inactive).

Consider `O=C(Nc1ccncc1)c1cc2ccccc2o1`, for which the inhibition is 57.4% (active).

On to `COc1ccccc1CNS(=O)(=O)c1c(C)[nH]c(C)c1C(=O)N1CCCCC1`, for which the inhibition was 2.2% (inactive).

For `O=C(Nc1ccc(Oc2ccccc2)cc1)c1ccco1`, the inhibition is 169% (active).

`c1ccc(-c2cc(-c3ccccc3)[nH]n2)cc1`: the inhibition was 129% (active).
